IL1B secr inh – inflammasome signaling inhibition, IL-1 beta readout | THP-1 LPS/ATP IL-1B secretion, AlphaLISA, 16 h; stronger effect = lower value | activity change, % at 57.5 µM | 360,000 compounds, 4.7% hits | AID 743279; in the data active means activity change below about -50%; inconclusive means mostly about -30% to -49%
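Secreted IL-1B measured by AlphaLISA bead assay after 16 h compound exposure of THP-1 cells; compounds (final up to 57.5 uM) added 1 h before LPS (250 ng/mL) and ATP (1.25 mM) stimulation; lower signal means less secretion.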
DT40 TDP1 no CPT – qHTS for Inhibitors of human tyrosyl-DNA phosphodiesterase 1 (TDP1): qHTS in cells in absence of CPT | DT40 Tdp1-/- hTDP1 cells, no CPT, ATP luminescence, 48 h | Potency, µM (doses to about 46.2 µM), without a hit: at the top dose activity change, negative = growth inhibition, usual class: inhibitors | 420,000 compounds, 15% hits; further: potency means the concentration at half of the fitted maximal effect; nearly all actives have a fitted effect of over 55% in size
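Stably hTDP1-transfected Tdp1-null chicken DT40 cells were treated with library compounds minus camptothecin and grown for at least 48 hr at 37 °C, after which cellular ATP was quantified by luminescence.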
TDP1 cell CPT – growth inhibition of DT40 Tdp1-/-;hTDP1 cells with camptothecin (screen for TDP1 inhibitors); chicken DT40 Tdp1-/-;hTDP1 cells + 20 nM CPT, ATP luminescence, 48 h; 420,000 compounds, 12% hits; Potency, µM (highest dose often 46.2 µM), inactives show at the highest dose activity change, negative = growth inhibition, actives largely listed as inhibitors; AID 686979; further: potency means the concentration at half of the fitted maximal effect; nearly all actives have a fitted effect of over 55% in size
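Chicken DT40 Tdp1-/- cells complemented with human TDP1, 400 cells/well, exposed to compounds plus 20 nM camptothecin for at least 48 h at 37 C; viability read as ATP content by CellTiter-Glo luminescence.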
HT1080NT lethal – kills 2HG-producing HT-1080-NT fibrosarcoma cells; AID 686970; 360,000 compounds, 1.6% hits; HT-1080-NT fibrosarcoma viability, CellTiter-Glo ATP luminescence, 48 h; Potency, µM (top dose mostly 46.1 µM), inactives show at the top dose activity, negative = less viability, actives largely listed as cytotoxic;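 further: NT is the 2HG producing partner of a matched IDH1 knockdown line; potency means the concentration at half of the fitted maximal effect; 0% = DMSO-treated cells and -100% = media-only wells without cells; nearly all actives have a fitted effect of over 55% in size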
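Read-out is CellTiter-Glo luminescence after 10 minutes at room temperature, following 48 hours' compound treatment of HT-1080-NT cells (750 cells/well, RPMI, 5% FBS, 37 degrees C).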
HT1080 IDH1KD tx – kills HT-1080 cells with IDH1 knockdown | HT-1080 IDH1 knockdown viability, ATP luminescence, 48 h | Potency, µM (titrated, usually from 46.1 µM), without a hit: at the highest dose activity, negative = toxicity, most hits filed as cytotoxic | 360,000 compounds, 2% hits;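 further: potency means the concentration at half of the fitted maximal effect; 0% = DMSO wells and -100% = cell-free medium wells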
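Using the IDH1-knockdown HT-1080 line run in the same batch and compound series as the NT line, viability after 48 h at 37 °C was determined by CellTiter-Glo luminescence and expressed as % activity.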
The depositor's hits bear a star; ? = inconclusive; . = no result given; [ ] = dose if it differs, or a comment. An excerpt weighted towards active compounds, which were near 19% of everything screened. Unless noted, the call rests on the fitted dose curve; in most records, active means well fitted curve in the direction sought with a large enough effect; inconclusive means small, poorly fitted or top-dose-only effect, or another doubt; inactive means no such curve, though single readings can be large; an effect the other way counts as inactive or inconclusive. Unless noted, on the % scale 0 is the no-effect control and ±100 the full control effect.

SMILES	IL1B secr inh	DT40 TDP1 no CPT	TDP1 cell CPT	HT1080NT lethal	HT1080 IDH1KD tx
O=C(O)c1cn(Cc2ccccc2Cl)c2ccc(S(=O)(=O)N3CCOCC3)cc2c1=O	-2.9	?	?	5.1%	12.5%
Cc1cn2c(=O)c(S(=O)(=O)NCCc3ccc(Cl)cc3)c(C)nc2s1	.	-17.5%	-28.0%	.	.
CCCCN1CC[C@H]2C=CC[C@@H](C(=O)Nc3ccc(Cl)cc3Cl)[C@H]2C1=O	-19.4	?	16.4µM*	-1.4%	-6.2%
CC(=O)Oc1ccc(/C=N\NC(=O)c2cc3c(ccc4ccccc43)o2)cc1	?	?	?	-2.3%	-0.2%
O=C(c1ccccc1Br)N1CCC(c2nc3ccccc3s2)CC1	-16.7	29.1µM*	?	-3.3%	-1.4%
COC(=O)NCC(c1cccnc1)N1CCN(c2ccc(F)cc2)CC1 (centres undefined)	.	-15.8%	-12.4%	.	.
Cc1[nH]c2ccccc2c1/C=C/C(=O)c1ccncc1	-12.1	-21.1%	-9.2%	-3.4%	-1.3%
CN(C)S(=O)(=O)c1ccc(C(=O)NCCc2ccco2)cc1	-4.0	23.1µM*	-7.6%	?	-4.2%
O=C(NCC1CCCO1)C(c1cccs1)N(Cc1ccccc1Cl)C(=O)c1ccc(-c2ccccc2)[nH]1 (centres undefined)	?	23.1µM*	?	-18.8%	?
COc1ccc(Br)cc1CN(C)C(=O)c1ccc2c(c1)NC(=O)C(C)S2 (centres undefined)	37.1	-0.3%	18.3%	-12.9%	-7.6%
CCOC(=O)C1=C(CN2CCN(CC)CC2)NC(=O)NC1c1ccc(Cl)cc1 (centres undefined)	.	23.1µM*	?	.	.
Cc1ccc(C(=O)CSc2nnc(-c3ccc4[nH]c(C)c(C)c4c3)o2)cc1C	6.1	25.9µM*	?	11.2%	3.1%[9.24 µM]
CC(=O)Nc1ccc(NC(=O)c2nc(S(=O)(=O)Cc3cccc(C)c3)ncc2Cl)cc1	-100.1*	0.0461µM*	0.058µM*	9.2µM*	5.8µM*
COc1ccc(S(=O)(=O)N2CCC(C(=O)NCCC3=CCCCC3)CC2)cc1OC	13.7	?	?	-3.4%	-9.3%
O=C(c1ccco1)N1CCN(Cc2nc3ccccc3[nH]2)CC1	-6.3	-7.5%	1.6%	-2.7%	0.0%
O=C1C(Cl)=C(NCCN2CCCCC2)C(=O)c2ccccc21	-100.7*	?	4.11µM*	14.6µM*	23.1µM*
N#C/C(=C/c1ccccc1Cl)c1nc(-c2cc3ccccc3oc2=O)cs1	.	-0.2%	-1.5%	.	.
CCn1cc(C(c2ccccc2)C(C(C)=O)[N+](=O)[O-])c2ccccc21 (centres undefined)	-16.7	?	?	?	-10.9%
CCCCn1c(SCC(=O)NCc2ccco2)nc2ccccc2c1=O	-8.6	-22.8%	?	-3.6%	0.1%
O=C(NCCCn1ccnc1)C(=O)Nc1ccccc1	13.3	?	16.4µM*	12.6%	26.4%
Oc1ccccc1/C=N/Nc1ccnc(SCc2ccccc2)n1	34.7	0.082µM*	0.0651µM*	-31.6%	?
CCCSc1oc(-c2ccco2)nc1S(=O)(=O)c1ccc(C)cc1	-13.4	?	?	-5.2%	-13.8%
Cc1ccc(-c2csc(C(O)(c3ccccc3)C(F)(F)F)n2)cc1C (centres undefined)	-0.4	16.4µM*	?	25.9µM*	?
CCc1ccc(NC(=O)CSc2nnc(CNC(=O)c3cccs3)o2)cc1	39.4	24.2%	-3.2%	-3.6%	4.3%
CCOc1ccc(OCC)c(NC(=O)CN2CCN(c3cc(C)ccc3C)CC2)c1	-23.6	23.1µM*	20.6µM*	?	?

Source: PubChem BioAssay (National Center for Advancing Translational Sciences (NCATS))
